This is an account of results in ChEMBL document CHEMBL1961873, “Compounds: GSK PKIS; Assays: Nanosyn kinase panel” (2012).

The target of assay [1] is Dual specificity protein kinase CLK3 (Homo sapiens) (UniProt P49761). The note with it: at 1 µM.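 Further: each value is the mean inhibition of CLK3.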
Assay [2] concerns the target Dual specificity tyrosine-phosphorylation-regulated kinase 1A (Homo sapiens) (UniProt Q13627). The following applies: at 0.1 µM.
The target is the same in assay [3]. The following applies: at 1 µM.
Assay [4] has as its target Dual specificity tyrosine-phosphorylation-regulated kinase 1B (Homo sapiens) (UniProt Q9Y463). The following applies: at 0.1 µM.
Assay [5] has the same target. The following applies: at 1 µM.
In assay [6] the target is T1, Dual specificity tyrosine-phosphorylation-regulated kinase 2 (Homo sapiens) (UniProt Q92630).
T1 sequence (whole entry): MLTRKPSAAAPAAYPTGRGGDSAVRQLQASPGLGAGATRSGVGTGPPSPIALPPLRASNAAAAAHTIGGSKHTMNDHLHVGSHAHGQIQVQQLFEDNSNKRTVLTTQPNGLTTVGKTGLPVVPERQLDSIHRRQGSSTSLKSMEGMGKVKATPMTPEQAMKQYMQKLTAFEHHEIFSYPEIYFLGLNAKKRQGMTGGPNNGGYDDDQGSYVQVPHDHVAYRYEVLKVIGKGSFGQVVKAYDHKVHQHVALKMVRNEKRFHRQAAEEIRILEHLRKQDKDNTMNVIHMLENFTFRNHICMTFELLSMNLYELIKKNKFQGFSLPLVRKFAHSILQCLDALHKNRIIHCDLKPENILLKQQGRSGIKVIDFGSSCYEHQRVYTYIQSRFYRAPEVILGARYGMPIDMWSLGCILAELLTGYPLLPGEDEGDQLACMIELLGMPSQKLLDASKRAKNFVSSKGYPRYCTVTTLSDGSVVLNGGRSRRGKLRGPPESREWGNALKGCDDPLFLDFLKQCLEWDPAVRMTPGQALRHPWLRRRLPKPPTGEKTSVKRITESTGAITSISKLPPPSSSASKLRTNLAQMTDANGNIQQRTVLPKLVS
The following applies: at 0.1 µM.

Assay [7] concerns the target T1, Dual specificity tyrosine-phosphorylation-regulated kinase 2 (Homo sapiens). The note with it: at 1 µM.
The target of assay [8] is Glycogen synthase kinase-3 alpha (Homo sapiens) (UniProt P49840). The following applies: at 0.1 µM.
Assay [9] shares this target. The note with it: at 1 µM.
Assay [10] concerns the target Glycogen synthase kinase-3 beta (Homo sapiens) (UniProt P49841). The note with it: at 0.1 µM.
The target is the same in assay [11]. The note with it: at 1 µM.
The target in assay [12] is Homeodomain-interacting protein kinase 1 (Homo sapiens) (UniProt Q86Z02). The note with it: at 0.1 µM.
Assay [13] has the same target. The following applies: at 1 µM.
Assay [14] deals with T2, Homeodomain-interacting protein kinase 4 (Homo sapiens) (UniProt Q8NE63).
T2 sequence (whole entry): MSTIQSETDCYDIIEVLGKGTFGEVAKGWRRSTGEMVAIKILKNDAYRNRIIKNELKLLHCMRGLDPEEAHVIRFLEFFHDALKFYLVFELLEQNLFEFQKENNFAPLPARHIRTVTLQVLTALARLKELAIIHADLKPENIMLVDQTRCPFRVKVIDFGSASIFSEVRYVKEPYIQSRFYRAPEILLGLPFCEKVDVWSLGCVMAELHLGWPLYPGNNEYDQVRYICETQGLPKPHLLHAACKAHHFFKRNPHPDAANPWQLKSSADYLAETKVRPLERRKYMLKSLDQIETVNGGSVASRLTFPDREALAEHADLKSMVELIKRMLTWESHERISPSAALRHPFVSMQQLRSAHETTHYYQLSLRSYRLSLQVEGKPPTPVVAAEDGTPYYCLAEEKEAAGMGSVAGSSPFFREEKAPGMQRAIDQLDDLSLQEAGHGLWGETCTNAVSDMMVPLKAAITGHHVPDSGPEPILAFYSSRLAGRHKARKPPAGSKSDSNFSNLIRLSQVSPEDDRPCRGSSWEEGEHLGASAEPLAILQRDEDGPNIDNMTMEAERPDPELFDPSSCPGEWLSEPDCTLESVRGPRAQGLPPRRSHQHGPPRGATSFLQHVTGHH
The note with it: at 0.1 µM.

Assay [15] concerns the target T2, Homeodomain-interacting protein kinase 4 (Homo sapiens). The note with it: at 1 µM.
In assay [16] the target is Mitogen-activated protein kinase 9 (Homo sapiens) (UniProt P45984). The following applies: at 0.1 µM.
Assay [17] has the same target. The note with it: at 1 µM.
In assay [18] the target is Mitogen-activated protein kinase 3 (Homo sapiens) (UniProt P27361). The following applies: at 0.1 µM.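 Further: each value is a mean inhibition figure.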
In assay [19] the target is Mitogen-activated protein kinase 1 (Homo sapiens) (UniProt P28482). The note with it: at 0.1 µM.
The target is the same in assay [20]. The following applies: at 1 µM.

Chain of Mitogen-activated protein kinase 1 (Homo sapiens) (P28482 whole entry): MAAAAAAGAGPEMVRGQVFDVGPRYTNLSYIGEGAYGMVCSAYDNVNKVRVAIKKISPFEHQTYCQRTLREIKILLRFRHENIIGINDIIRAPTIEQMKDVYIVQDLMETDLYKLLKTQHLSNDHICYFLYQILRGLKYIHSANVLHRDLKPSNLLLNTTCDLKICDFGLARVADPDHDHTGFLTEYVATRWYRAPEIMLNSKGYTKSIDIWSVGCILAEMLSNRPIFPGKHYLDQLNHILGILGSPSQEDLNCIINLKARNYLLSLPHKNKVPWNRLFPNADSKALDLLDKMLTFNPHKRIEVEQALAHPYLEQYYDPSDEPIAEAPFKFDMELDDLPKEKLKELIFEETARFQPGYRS
Chain of Mitogen-activated protein kinase 9 (Homo sapiens) (P45984 whole entry, looked up): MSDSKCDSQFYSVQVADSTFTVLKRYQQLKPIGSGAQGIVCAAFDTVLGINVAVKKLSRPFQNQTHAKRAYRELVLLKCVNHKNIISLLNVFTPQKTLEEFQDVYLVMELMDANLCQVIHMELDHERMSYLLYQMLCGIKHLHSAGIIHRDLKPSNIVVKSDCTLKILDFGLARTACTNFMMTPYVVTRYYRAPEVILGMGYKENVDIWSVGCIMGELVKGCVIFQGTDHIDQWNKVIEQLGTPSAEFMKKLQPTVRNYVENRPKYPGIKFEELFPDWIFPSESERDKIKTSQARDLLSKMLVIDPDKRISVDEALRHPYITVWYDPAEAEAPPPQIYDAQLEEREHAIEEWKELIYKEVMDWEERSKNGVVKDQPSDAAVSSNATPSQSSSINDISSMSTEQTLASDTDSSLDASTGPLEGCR
Chain of Homeodomain-interacting protein kinase 1 (Homo sapiens) (Q86Z02 whole entry, looked up): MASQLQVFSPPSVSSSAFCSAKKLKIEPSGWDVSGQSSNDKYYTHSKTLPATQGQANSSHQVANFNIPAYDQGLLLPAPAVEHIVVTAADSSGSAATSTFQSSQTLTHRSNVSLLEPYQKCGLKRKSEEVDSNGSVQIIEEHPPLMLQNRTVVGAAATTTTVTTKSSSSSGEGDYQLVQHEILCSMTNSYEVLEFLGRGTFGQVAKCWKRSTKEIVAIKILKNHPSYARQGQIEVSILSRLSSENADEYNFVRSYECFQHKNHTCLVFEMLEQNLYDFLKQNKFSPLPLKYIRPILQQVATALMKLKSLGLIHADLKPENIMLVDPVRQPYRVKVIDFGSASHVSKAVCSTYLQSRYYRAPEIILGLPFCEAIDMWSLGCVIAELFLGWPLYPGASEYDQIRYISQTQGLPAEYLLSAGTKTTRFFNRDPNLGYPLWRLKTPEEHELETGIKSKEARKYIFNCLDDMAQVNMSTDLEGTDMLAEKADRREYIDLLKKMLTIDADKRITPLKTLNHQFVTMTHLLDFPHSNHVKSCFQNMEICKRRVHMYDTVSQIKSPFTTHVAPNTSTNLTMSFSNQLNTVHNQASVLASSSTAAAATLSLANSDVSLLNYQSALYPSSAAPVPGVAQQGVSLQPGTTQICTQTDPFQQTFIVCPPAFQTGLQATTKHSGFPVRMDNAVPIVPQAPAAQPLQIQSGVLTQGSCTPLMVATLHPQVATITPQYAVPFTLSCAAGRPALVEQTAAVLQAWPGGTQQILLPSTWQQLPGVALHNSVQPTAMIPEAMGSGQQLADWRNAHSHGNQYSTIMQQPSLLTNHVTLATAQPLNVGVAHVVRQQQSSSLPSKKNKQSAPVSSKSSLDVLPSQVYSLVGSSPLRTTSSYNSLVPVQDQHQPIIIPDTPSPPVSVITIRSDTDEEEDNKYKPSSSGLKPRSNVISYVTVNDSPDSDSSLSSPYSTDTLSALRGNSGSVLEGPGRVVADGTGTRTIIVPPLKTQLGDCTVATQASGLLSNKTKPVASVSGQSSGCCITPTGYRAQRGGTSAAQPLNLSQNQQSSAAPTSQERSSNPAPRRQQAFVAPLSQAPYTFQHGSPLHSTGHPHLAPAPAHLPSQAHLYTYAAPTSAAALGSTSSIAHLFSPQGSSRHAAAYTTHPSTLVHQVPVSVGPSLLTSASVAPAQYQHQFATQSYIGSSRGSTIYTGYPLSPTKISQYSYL
Chain of Dual specificity protein kinase CLK3 (Homo sapiens) (P49761 whole entry, looked up): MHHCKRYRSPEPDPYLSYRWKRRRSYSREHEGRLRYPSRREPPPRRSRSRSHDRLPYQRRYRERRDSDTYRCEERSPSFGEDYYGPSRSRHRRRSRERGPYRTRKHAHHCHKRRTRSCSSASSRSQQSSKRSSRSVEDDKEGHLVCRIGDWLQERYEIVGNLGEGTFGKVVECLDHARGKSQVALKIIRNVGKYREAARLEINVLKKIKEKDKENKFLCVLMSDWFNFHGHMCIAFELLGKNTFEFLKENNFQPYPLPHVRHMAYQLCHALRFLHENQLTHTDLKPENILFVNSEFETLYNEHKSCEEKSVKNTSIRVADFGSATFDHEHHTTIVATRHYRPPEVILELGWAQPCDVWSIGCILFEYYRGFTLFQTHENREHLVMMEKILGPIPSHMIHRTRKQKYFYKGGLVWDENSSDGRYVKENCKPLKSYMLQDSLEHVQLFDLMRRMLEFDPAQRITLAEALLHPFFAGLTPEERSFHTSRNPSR
Chain of Glycogen synthase kinase-3 beta (Homo sapiens) (P49841 whole entry, looked up): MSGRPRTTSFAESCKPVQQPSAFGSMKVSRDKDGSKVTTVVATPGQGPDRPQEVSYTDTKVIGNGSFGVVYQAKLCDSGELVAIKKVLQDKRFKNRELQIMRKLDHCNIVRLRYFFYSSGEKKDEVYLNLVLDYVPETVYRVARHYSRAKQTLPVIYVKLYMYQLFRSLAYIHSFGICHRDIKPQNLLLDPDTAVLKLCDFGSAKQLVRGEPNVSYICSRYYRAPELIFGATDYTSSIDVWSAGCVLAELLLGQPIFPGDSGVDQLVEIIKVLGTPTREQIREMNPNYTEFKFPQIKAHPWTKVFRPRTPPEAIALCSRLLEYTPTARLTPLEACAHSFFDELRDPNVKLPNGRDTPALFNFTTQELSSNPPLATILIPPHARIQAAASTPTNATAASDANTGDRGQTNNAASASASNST
Chain of Mitogen-activated protein kinase 3 (Homo sapiens) (P27361 whole entry): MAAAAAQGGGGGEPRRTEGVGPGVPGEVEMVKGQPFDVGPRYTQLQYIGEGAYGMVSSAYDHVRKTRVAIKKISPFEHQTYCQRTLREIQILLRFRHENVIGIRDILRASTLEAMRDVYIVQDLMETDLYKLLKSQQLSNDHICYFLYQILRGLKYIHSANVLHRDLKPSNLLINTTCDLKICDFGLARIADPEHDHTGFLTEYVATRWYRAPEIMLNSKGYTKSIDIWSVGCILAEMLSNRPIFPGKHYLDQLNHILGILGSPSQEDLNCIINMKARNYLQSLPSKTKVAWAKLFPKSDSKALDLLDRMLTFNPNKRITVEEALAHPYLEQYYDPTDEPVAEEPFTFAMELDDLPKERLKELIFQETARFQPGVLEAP
Chain of Glycogen synthase kinase-3 alpha (Homo sapiens) (P49840 2-483 limits assumed): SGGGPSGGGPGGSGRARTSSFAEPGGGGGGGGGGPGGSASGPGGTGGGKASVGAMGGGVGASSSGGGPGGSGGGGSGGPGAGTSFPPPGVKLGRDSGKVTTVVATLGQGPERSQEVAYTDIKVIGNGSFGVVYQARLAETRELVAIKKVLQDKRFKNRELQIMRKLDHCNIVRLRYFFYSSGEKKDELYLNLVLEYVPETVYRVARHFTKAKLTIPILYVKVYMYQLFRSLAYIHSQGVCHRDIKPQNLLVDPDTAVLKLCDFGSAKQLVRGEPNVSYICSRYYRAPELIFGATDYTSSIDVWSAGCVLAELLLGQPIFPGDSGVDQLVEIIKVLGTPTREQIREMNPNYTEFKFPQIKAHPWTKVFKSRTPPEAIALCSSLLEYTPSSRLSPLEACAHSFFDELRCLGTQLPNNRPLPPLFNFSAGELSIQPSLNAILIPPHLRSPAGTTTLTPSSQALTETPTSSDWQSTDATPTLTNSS
Chain of Dual specificity tyrosine-phosphorylation-regulated kinase 1B (Homo sapiens) (Q9Y463 whole entry, looked up): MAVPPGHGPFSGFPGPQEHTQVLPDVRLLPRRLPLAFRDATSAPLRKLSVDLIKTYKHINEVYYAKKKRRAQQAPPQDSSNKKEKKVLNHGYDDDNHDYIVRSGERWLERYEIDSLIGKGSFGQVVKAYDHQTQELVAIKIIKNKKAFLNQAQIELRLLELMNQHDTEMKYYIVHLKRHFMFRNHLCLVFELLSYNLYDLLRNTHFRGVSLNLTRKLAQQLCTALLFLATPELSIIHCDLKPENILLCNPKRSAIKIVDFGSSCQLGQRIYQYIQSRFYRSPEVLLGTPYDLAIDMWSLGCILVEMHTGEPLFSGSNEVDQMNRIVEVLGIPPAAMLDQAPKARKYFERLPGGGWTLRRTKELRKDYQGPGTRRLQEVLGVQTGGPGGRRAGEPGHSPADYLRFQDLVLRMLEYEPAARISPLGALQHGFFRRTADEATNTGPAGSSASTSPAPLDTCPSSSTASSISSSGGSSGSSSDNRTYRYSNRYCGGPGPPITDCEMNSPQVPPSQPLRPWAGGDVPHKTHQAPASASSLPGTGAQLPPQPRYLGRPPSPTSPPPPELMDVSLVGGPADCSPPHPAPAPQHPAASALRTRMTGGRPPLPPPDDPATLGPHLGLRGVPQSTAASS

One may read the inhibition as the change of the read-out against control, counted positive when it falls. As for `COc1cc2c(cc1Nc1nc(Nc3ccsc3C(N)=O)c3cc[nH]c3n1)N(C(=O)CN(C)C)CCC2`, the inhibition was 2.92% in assay [1]; -1.83% in assay [2]; 0.58% in assay [3]; -0.31% in [4]; 4.64% in assay [5]; -0.67% in assay [6]. The inhibition in assay [7] is -2.75%; in assay [8] it was 1.22%; in assay [9] it was 0.89%; in [10] it was 1.05%; in assay [11], 2.63%; in assay [12], -2.33%. For the same compound, the inhibition in [13] was determined as 5.85%; in [14], 2.25%; in [15], 5.44%; in assay [16], 3.02%; in assay [17] it was 8.04%; in [18], 2.93%.
For the compound `CCn1c(-c2nonc2N)nc2c(C#CC(C)(C)O)nc(O[C@@H](CN)c3ccccc3)cc21`, the inhibition is 1.71% in assay [1]; 1.79% in assay [2]; 7.95% in assay [3]; 2.3% in assay [4]; 9.96% in [5]; -1.27% in [6]. For the same compound, the inhibition is 0.08% in assay [7]; 52.7% in [8]; 86.1% in assay [9]; 53.4% in assay [10]; 84.6% in [11]; 10.4% in [12]. In addition, the inhibition in assay [13] is 55.3%; in [14], 3.23%; in assay [15], 36.3%; in assay [16], 2.01%; in [17] it was 1.01%; in assay [19] it was -1.73%. Besides, the inhibition is 5.15% in [20] and 0.9% in [18].
For the compound `NC(=O)c1sc(-n2cnc3cc(C(F)(F)F)ccc32)cc1OCc1ccccc1Br`, the inhibition is -0.53% in assay [1]; -0.2% in assay [2]; 1.95% in [3]; -0.04% in assay [4]; 0.72% in assay [5]; 1.75% in [6]. The inhibition in [7] was 0.34%; in assay [8], 1.61%; in [9], 2.55%; in [10], 1.16%; in assay [11], 2.38%; in assay [12], -3.51%. In addition, the inhibition in assay [13] is 0.77%; in assay [14], -0.26%; in assay [15], 2.95%; in [16] it was 0.9%; in assay [17] it was 1.72%; in assay [19], 0.51%. The inhibition in assay [20] is 2.13%; in assay [18] it was 3.5%.
For the compound `Cc1cc(-c2ccco2)cc(C)c1/C=C/c1cncc(-c2nn[nH]n2)c1`, the inhibition is 0.08% in assay [1]; -0.27% in assay [2]; 2.81% in assay [3]; -0.75% in assay [4]; 0.15% in assay [5]; -0.1% in assay [6]. Also, the inhibition in assay [7] was -1.43%; in assay [8], 0.36%; in assay [9] it was 0.72%; in assay [10], 0.5%; in assay [11], 0.28%; in assay [12], -3.37%. Also, the inhibition in assay [13] is -0.75%; in assay [14], -0.32%; in assay [15], -0.04%; in assay [16], 1.02%; in assay [17], 0.6%; in assay [19], 1.32%. The inhibition amounted to 2.18% in assay [20] and 3.63% in assay [18].
`CCn1c(-c2nonc2N)nc2c(C#CCN)ncc(OCCCN)c21`: the inhibition was -1.34% in assay [1]; 1.67% in [2]; 4.43% in [3]; 5.17% in assay [4]; 7.49% in assay [5]; -2.75% in [6]. Besides, the inhibition was -1.66% in [7]; 0.52% in [8]; 9.28% in assay [9]; 3.41% in assay [10]; 14.4% in assay [11]; 3.64% in [12]. Besides, the inhibition in [13] is 2.54%; in [14], 1.45%; in assay [15], 2.86%; in [16], -2.82%; in assay [17] it was -3.07%; in [19], -2.43%. Also, the inhibition was -4.85% in assay [20] and -3.01% in [18].
Consider `CCn1c(-c2nonc2N)nc2c(C#CC(C)(C)O)ncc(OCC3CCNCC3)c21`, for which the inhibition in assay [1] was -1.7%; in assay [2], -3.13%; in [3], 1.2%; in assay [4] it was -4.04%; in assay [5] it was -0.01%; in assay [6], 1.35%. The inhibition was 1.98% in [7]; 12.9% in [8]; 53.9% in [9]; 11.9% in assay [10]; 55.4% in assay [11]; 0.15% in assay [12]. For the same compound, the inhibition in assay [13] worked out at 19.7%; in [14], 1.95%; in assay [15], 11.1%; in assay [16], 2.04%; in [17], 2.67%; in assay [19], 5.25%. Moreover, the values for the inhibition in [20] and in assay [18] were 4.1% and 5.07%, respectively.
`Fc1ccc(-c2ncn(C3CCNCC3)c2-c2ccnc(Oc3ccccc3)n2)cc1`: the inhibition is -4.71% in assay [1]; -2.73% in [2]; -2.33% in [3]; -4.97% in [4]; -5.21% in assay [5]; 1.43% in assay [6]. Moreover, the inhibition was 0.78% in [7]; -1.47% in [8]; -2.08% in [9]; -2.46% in assay [10]; -1.88% in assay [11]; -7.18% in assay [12]. For the same compound, the inhibition in [13] is -6.2%; in [14], 0.38%; in assay [15], 2.3%; in [19], 2.78%; in assay [20], 6.09%; in assay [18], 2.44%.
